Test results from PubChem BioAssay AID1159580 (chemical genetic matrix, 2015).
The campaign covered roughly 5,500 compounds. About 2,000 (36%) were called active. About 18% were inconclusive and are not listed. Cut-off read from the data, not from the text of the source: active = normalized growth mostly below about 0.91 (no sharp cut-off); inconclusive = no clear call, values can overlap the other calls; inactive = mostly above about 0.92. The list shows a part of the results.

Assay: chemical genetic growth profiling, strain panel (AID 1159580);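 note: tested at 20 µM; growth read once vehicle control cultures reached saturation at 30 °C; 1 = growth at the plate median or of vehicle wells; lower values mean less growth of the strain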
Details: S. cerevisiae deletion strains, growth OD

Measured: normalized growth

CSc1nc(N)c2ncn([C@@H]3O[C@H](COP(=O)(O)OP(=O)(O)O)[C@H](O)C3O)c2n1 (stereo partly drawn)
inactive: locus YAL013W, strain DEP1, hits give low values 1.01 | locus YAL040C, strain CLN3, hits give low values 1.01 | locus YCL061C, strain MRC1 (second series), hits give low values 1.01 | locus YDR363W, strain ESC2, hits give low values 1.04 | locus YER002W, strain NOP16, hits give low values 1 | locus YJR075W, strain HOC1, hits give low values 1.03 | locus YNL153C, strain GIM3, hits give low values 1.03 | locus YNL175C, strain NOP13, hits give low values 1.02 | locus YNL197C, strain WHI3, hits give low values 0.99 | locus YNL224C, strain SQS1, hits give low values 0.998 | locus YOR083W, strain WHI5 (second series), hits give low values 1.02 | locus YPL055C, strain LGE1, hits give low values 1.02 | locus YPL241C, strain CIN2, hits give low values 1
